The record followed here is publication PMC7862700, “An all-to-all approach to the identification of sequence-specific readers for epigenetic DNA modifications on cytosine”.

In the first assay the target is ELF4 (Homo sapiens, UniProt Q99607 1-663). In words: DAPPL (digital affinity profiling via proximity ligation, sequencing); 10 mM Tris-HCl pH 7.5, 50 mM NaCl, 1 mM DTT, 4% glycerol, room temperature, 30 min; GST-TFs on glutathione beads, 16-mer random dsDNA library, 0.1% formaldehyde crosslink after washing; high values mean tight binding. The conditions noted are these: protein: recombinant; tags: N-terminal GST; dsDNA, one strand shown. Summed up: (§1)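 Yeast served to express human transcription factors as GST fusions, which were then captured on glutathione beads and labelled with DNA barcodes. Pooled with a tag-only sample, they were incubated with 200 nmole of a 16-mer random double-stranded DNA library for 30 min at room temperature in Tris/NaCl/DTT/glycerol buffer, washed, crosslinked with 0.1% formaldehyde, ligated by proximity, amplified by PCR and sequenced. Dividing each hexamer's read frequency for a factor by its frequency for the tag-only sample gives the binding signal.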
ELF4, sequence (Q99607 whole entry, the tested form may be a part): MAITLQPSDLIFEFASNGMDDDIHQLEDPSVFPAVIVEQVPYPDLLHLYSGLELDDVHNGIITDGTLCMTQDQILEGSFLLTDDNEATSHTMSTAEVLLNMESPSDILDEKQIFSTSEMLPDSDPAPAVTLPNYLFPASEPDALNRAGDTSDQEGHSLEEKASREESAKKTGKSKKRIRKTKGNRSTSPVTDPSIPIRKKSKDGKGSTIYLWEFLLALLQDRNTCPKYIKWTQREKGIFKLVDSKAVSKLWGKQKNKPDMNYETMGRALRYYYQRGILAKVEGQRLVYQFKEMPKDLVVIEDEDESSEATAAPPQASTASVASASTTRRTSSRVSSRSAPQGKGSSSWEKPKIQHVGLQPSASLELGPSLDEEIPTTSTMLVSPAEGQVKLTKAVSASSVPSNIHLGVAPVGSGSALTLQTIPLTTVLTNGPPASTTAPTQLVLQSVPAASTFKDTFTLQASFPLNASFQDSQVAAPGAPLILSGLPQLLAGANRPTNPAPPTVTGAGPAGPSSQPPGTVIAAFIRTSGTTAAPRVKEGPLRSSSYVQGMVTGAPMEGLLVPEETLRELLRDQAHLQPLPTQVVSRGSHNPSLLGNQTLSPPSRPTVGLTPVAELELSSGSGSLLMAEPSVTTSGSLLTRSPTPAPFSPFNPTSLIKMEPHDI
For GTATTC, the binding signal is 1.27 fold enrichment (6-mer frequency, TF over GST control).
Regarding CACTAT, the binding signal was 1.26 fold enrichment (6-mer frequency, TF over GST control).
On to ATCATT, for which the binding signal was 1.05 fold enrichment (6-mer frequency, TF over GST control).
As to CCTCAT, the binding signal was 1.39 fold enrichment (6-mer frequency, TF over GST control).
The same measure, in the same setting: in the case of ATATTC it was 1.29 fold enrichment (6-mer frequency, TF over GST control); in that of CTCATC, 1.35 fold enrichment (6-mer frequency, TF over GST control); in that of TTATTA, 1.18 fold enrichment (6-mer frequency, TF over GST control).
In the case of TTTCTT, the binding signal is 1.33 fold enrichment (6-mer frequency, TF over GST control).
Still for that read-out and setting: in the case of TCTTCA it was 1.2 fold enrichment (6-mer frequency, TF over GST control); in that of CATTAT, 1.21 fold enrichment (6-mer frequency, TF over GST control); in that of TGACTC, 1.35 fold enrichment (6-mer frequency, TF over GST control).
Take AAATTA: the binding signal is 1.23 fold enrichment (6-mer frequency, TF over GST control).
Consider CCTGAA, for which the binding signal was 1.31 fold enrichment (6-mer frequency, TF over GST control).
The same measure, in the same setting: in the case of TCCGGA it was 2.27 fold enrichment (6-mer frequency, TF over GST control); in that of AATTCT, 1.33 fold enrichment (6-mer frequency, TF over GST control).
Regarding CTTTAA, the binding signal was 1.26 fold enrichment (6-mer frequency, TF over GST control).
Same read-out and setting: the same measure for TCGAAT: 1.1 fold enrichment (6-mer frequency, TF over GST control); for TGACAA: 1.26 fold enrichment (6-mer frequency, TF over GST control); for TCCCGC: 1.55 fold enrichment (6-mer frequency, TF over GST control).
The same measure, in the same setting: in the case of TATCAG it was 1.18 fold enrichment (6-mer frequency, TF over GST control).
The same measure, in the same setting: the same measure for ACTCCT: 1.59 fold enrichment (6-mer frequency, TF over GST control); for AATAGA: 1.07 fold enrichment (6-mer frequency, TF over GST control); for TATGGT: 1.34 fold enrichment (6-mer frequency, TF over GST control).
In the case of TAAGCT, the binding signal is 1.18 fold enrichment (6-mer frequency, TF over GST control).
On to AAATGC, for which the binding signal is 1.23 fold enrichment (6-mer frequency, TF over GST control).
Still for that read-out and setting: in the case of TCTGTT it was 1.39 fold enrichment (6-mer frequency, TF over GST control); in that of TCTCAT, 1.25 fold enrichment (6-mer frequency, TF over GST control); in that of CCCACG, 1.27 fold enrichment (6-mer frequency, TF over GST control).
Same read-out and setting: in the case of TGCACT it was 1.33 fold enrichment (6-mer frequency, TF over GST control).
The same measure, in the same setting: the same measure for TTCATC: 1.27 fold enrichment (6-mer frequency, TF over GST control); for ATATTG: 1.37 fold enrichment (6-mer frequency, TF over GST control); for TGTTAC: 1.47 fold enrichment (6-mer frequency, TF over GST control).
On to TCCACT, for which the binding signal was 1.51 fold enrichment (6-mer frequency, TF over GST control).
Take TTGTAG: the binding signal is 1.2 fold enrichment (6-mer frequency, TF over GST control).
The same measure, in the same setting: in the case of AGAAGC it was 1.13 fold enrichment (6-mer frequency, TF over GST control); in that of CTTCTA, 1.38 fold enrichment (6-mer frequency, TF over GST control); in that of TCTATA, 1.23 fold enrichment (6-mer frequency, TF over GST control).
With ATTCCA, the binding signal is 1.25 fold enrichment (6-mer frequency, TF over GST control).
On the same count and under the same terms, in the case of TAAACA it was 1.26 fold enrichment (6-mer frequency, TF over GST control); in that of ACCCGC, 1.35 fold enrichment (6-mer frequency, TF over GST control).

A further assay deals with T1, ELK4 (Homo sapiens, UniProt P28324-2 1-405).
T1 sequence: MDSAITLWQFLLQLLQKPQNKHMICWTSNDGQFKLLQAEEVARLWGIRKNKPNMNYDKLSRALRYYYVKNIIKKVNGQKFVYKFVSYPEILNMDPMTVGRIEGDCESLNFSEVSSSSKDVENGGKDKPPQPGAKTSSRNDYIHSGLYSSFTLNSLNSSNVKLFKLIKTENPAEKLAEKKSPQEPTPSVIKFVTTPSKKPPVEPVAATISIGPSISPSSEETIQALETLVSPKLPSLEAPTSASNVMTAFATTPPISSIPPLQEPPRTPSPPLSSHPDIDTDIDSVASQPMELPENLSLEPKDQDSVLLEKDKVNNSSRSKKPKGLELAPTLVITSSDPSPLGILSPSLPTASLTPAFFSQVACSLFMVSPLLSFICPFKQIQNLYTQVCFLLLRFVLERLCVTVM
The assay is described as above. The conditions noted are these: protein: recombinant; tags: N-terminal GST; dsDNA, one strand shown. Summed up: as §1
For GTATTC, the binding signal was 1.16 fold enrichment (6-mer frequency, TF over GST control).
As to CACTAT, the binding signal was 1.25 fold enrichment (6-mer frequency, TF over GST control).
Same read-out and setting: in the case of ATCATT it was 1.06 fold enrichment (6-mer frequency, TF over GST control); in that of CCTCAT, 1.3 fold enrichment (6-mer frequency, TF over GST control).
Same read-out and setting: in the case of ATATTC it was 1.31 fold enrichment (6-mer frequency, TF over GST control); in that of CTCATC, 1.32 fold enrichment (6-mer frequency, TF over GST control).
On the same count and under the same terms, in the case of TTATTA it was 1.03 fold enrichment (6-mer frequency, TF over GST control); in that of TTTCTT, 1.17 fold enrichment (6-mer frequency, TF over GST control).
Consider TCTTCA, for which the binding signal is 1.07 fold enrichment (6-mer frequency, TF over GST control).
On to CATTAT, for which the binding signal was 1.28 fold enrichment (6-mer frequency, TF over GST control).
Same read-out and setting: the same measure for TGACTC: 1.31 fold enrichment (6-mer frequency, TF over GST control); for AAATTA: 1.28 fold enrichment (6-mer frequency, TF over GST control); for CCTGAA: 1.41 fold enrichment (6-mer frequency, TF over GST control).
The same measure, in the same setting: in the case of TCCGGA it was 1.94 fold enrichment (6-mer frequency, TF over GST control); in that of AATTCT, 1.29 fold enrichment (6-mer frequency, TF over GST control); in that of CTTTAA, 1.28 fold enrichment (6-mer frequency, TF over GST control).
On to TCGAAT, for which the binding signal was 1.33 fold enrichment (6-mer frequency, TF over GST control).
The same measure, in the same setting: in the case of TGACAA it was 1.2 fold enrichment (6-mer frequency, TF over GST control); in that of TCCCGC, 1.26 fold enrichment (6-mer frequency, TF over GST control).
The same measure, in the same setting: the same measure for TATCAG: 1.35 fold enrichment (6-mer frequency, TF over GST control); for ACTCCT: 1.54 fold enrichment (6-mer frequency, TF over GST control); for AATAGA: 1.1 fold enrichment (6-mer frequency, TF over GST control).
As for TATGGT, the binding signal was 1.44 fold enrichment (6-mer frequency, TF over GST control).
Still for that read-out and setting: in the case of TAAGCT it was 1.21 fold enrichment (6-mer frequency, TF over GST control); in that of AAATGC, 1.37 fold enrichment (6-mer frequency, TF over GST control).
Same read-out and setting: the same measure for TCTGTT: 1.25 fold enrichment (6-mer frequency, TF over GST control); for TCTCAT: 1.37 fold enrichment (6-mer frequency, TF over GST control); for CCCACG: 1.25 fold enrichment (6-mer frequency, TF over GST control).
The same measure, in the same setting: in the case of TGCACT it was 1.31 fold enrichment (6-mer frequency, TF over GST control); in that of TTCATC, 1.27 fold enrichment (6-mer frequency, TF over GST control); in that of ATATTG, 1.24 fold enrichment (6-mer frequency, TF over GST control).
For TGTTAC, the binding signal was 1.51 fold enrichment (6-mer frequency, TF over GST control).
Consider TCCACT, for which the binding signal was 1.49 fold enrichment (6-mer frequency, TF over GST control).
On the same count and under the same terms, in the case of TTGTAG it was 1.31 fold enrichment (6-mer frequency, TF over GST control); in that of AGAAGC, 1.07 fold enrichment (6-mer frequency, TF over GST control).
Same read-out and setting: in the case of CTTCTA it was 1.53 fold enrichment (6-mer frequency, TF over GST control).
Still for that read-out and setting: the same measure for TCTATA: 1.24 fold enrichment (6-mer frequency, TF over GST control); for ATTCCA: 1.19 fold enrichment (6-mer frequency, TF over GST control).
Regarding TAAACA, the binding signal is 1.37 fold enrichment (6-mer frequency, TF over GST control).
The same measure, in the same setting: in the case of ACCCGC it was 1.39 fold enrichment (6-mer frequency, TF over GST control).

The target in another assay is T2, ETV2 (Homo sapiens, UniProt O00321 1-342).
T2 sequence: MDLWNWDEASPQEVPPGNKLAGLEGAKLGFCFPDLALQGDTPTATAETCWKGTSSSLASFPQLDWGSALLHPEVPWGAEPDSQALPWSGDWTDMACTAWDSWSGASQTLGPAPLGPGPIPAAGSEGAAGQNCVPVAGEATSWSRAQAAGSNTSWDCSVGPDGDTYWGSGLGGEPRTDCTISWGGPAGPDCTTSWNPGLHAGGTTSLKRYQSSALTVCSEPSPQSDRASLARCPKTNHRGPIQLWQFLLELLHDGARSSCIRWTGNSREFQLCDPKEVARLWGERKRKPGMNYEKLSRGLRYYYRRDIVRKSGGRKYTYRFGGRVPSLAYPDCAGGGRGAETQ
The assay is described as above. The conditions noted are these: protein: recombinant; tags: N-terminal GST; dsDNA, one strand shown. Summed up:
as §1
Take GTATTC: the binding signal is 1.27 fold enrichment (6-mer frequency, TF over GST control).
The same measure, in the same setting: in the case of CACTAT it was 1.09 fold enrichment (6-mer frequency, TF over GST control).
Still for that read-out and setting: the same measure for ATCATT: 1.15 fold enrichment (6-mer frequency, TF over GST control).
Still for that read-out and setting: the same measure for CCTCAT: 1.1 fold enrichment (6-mer frequency, TF over GST control).
For ATATTC, the binding signal is 1.22 fold enrichment (6-mer frequency, TF over GST control).
Consider CTCATC, for which the binding signal is 1.45 fold enrichment (6-mer frequency, TF over GST control).
Consider TTATTA, for which the binding signal is 1.2 fold enrichment (6-mer frequency, TF over GST control).
Still for that read-out and setting: the same measure for TTTCTT: 1.24 fold enrichment (6-mer frequency, TF over GST control); for TCTTCA: 1.18 fold enrichment (6-mer frequency, TF over GST control).
Still for that read-out and setting: the same measure for CATTAT: 1.05 fold enrichment (6-mer frequency, TF over GST control).
TGACTC: the binding signal is 1.31 fold enrichment (6-mer frequency, TF over GST control).
With AAATTA, the binding signal was 1.4 fold enrichment (6-mer frequency, TF over GST control).
Still for that read-out and setting: in the case of CCTGAA it was 1.47 fold enrichment (6-mer frequency, TF over GST control); in that of TCCGGA, 2.27 fold enrichment (6-mer frequency, TF over GST control); in that of AATTCT, 1.4 fold enrichment (6-mer frequency, TF over GST control).
In the case of CTTTAA, the binding signal was 1.27 fold enrichment (6-mer frequency, TF over GST control).
Still for that read-out and setting: in the case of TCGAAT it was 1.03 fold enrichment (6-mer frequency, TF over GST control); in that of TGACAA, 1.14 fold enrichment (6-mer frequency, TF over GST control).
The same measure, in the same setting: the same measure for TCCCGC: 1.31 fold enrichment (6-mer frequency, TF over GST control); for TATCAG: 1.01 fold enrichment (6-mer frequency, TF over GST control).
